{"source": "PubChem BioAssay AID720506", "about": "(National Center for Advancing Translational Sciences (NCATS), 2013)", "note": "The whole screen tested about 2,300 compounds, of which about 95 (4%) were called active. About 17% were inconclusive and are not listed. Calls come from the whole dose curve; as a rule, active = well fitted activation curve with a large enough effect; inconclusive = small, poorly fitted or top-dose-only effect; inactive = flat fitted curve, though single readings scatter. What follows is part of a selection rich in actives, with near analogues and random picks from the rest. Where a call stands in place of a potency, no number is given. Potency is the fitted concentration of half-maximal effect.", "data": [{"biological_target": "D(3) dopamine receptor (Homo sapiens) (UniProt P35462)", "sequence (P35462 whole entry, looked up)": "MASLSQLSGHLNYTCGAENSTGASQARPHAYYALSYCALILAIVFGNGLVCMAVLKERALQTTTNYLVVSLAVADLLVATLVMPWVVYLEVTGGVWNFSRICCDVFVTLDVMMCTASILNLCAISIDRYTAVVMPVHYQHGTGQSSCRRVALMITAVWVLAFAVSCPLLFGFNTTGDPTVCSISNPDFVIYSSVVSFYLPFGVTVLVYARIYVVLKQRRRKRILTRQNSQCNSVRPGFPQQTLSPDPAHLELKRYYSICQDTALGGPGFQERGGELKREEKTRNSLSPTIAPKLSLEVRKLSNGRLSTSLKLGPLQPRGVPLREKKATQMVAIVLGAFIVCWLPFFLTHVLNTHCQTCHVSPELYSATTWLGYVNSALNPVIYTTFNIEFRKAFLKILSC", "assay": "qHTS of D3 Dopamine Receptor Agonist: D3 Dopamine Receptor B-arrestin Agonist Confirmatory Assay; note: nearly all actives have a fitted effect of over 70% in size", "conditions": "DiscoveRx D3 beta-arrestin cells, luminescence, 90 min; series mostly up to 76.9 µM", "text": "D3 DARs represent a very important target for the treatment of several neuropsychiatric disorders. Indeed, one of the most promising therapeutic applications for the D3 DAR is in the area of addiction and related disorders. […] These findings have been observed with a number of addictive substances including cocaine, amphetamine, nicotine, and alcohol. […] Increased D3 DAR activity can thus lead to neuroprotective and neurorestorative actions in the CNS. […] This assay is used to confirm the activity of the identified D3 dopamine receptor agonist. Activation is the desired outcome for this assay. NIH Molecular Libraries Probe Production Centers Network [MLPCN] NIH Chemical Genomics Center [NCGC] MLPCN Grant: NS064831 Assay Submitter (PI): David Sibley\nFreshly passaged DiscoveRx D3 cells are plated in 1536 well white, solid bottom plates at a density of 1500 cells/well in 3microl of complete media. After an overnight incubation at 37 degrees C in 5% CO2, cells are loaded with 23nl of test compound from the compound library (as well as dopamine controls) using a 1536 pintool and incubated at 37 degrees C for 90 minutes. Two microliters of DiscoveRx reagent is then added to all cells, and they are incubated for an additional 30 - 60 minutes at room temperature. Following incubation, luminescence is measured on a ViewLux CCD-based luminometer reader using a 20 sec exposure time.", "values": [{"smiles": "Cc1ccc(O)c(-c2cc(C(=O)Nc3c(C)n(C)n(-c4ccccc4)c3=O)[nH]n2)c1", "Potency": "inactive"}, {"smiles": "O=C1C=C(c2cccc(Br)c2)C[C@@H](c2ccc(F)cc2)C1", "Potency": "inactive"}, {"smiles": "O=C(O[C@H]1[C@H](Cc2ccccc2)NS(=O)(=O)[C@H]2C[C@@H]3C=C[C@]12O3)c1ccc([N+](=O)[O-])cc1", "Potency": "inactive"}, {"smiles": "O=C(CCn1c(=O)[nH]c2ccccc2c1=O)NCCCN1CCN(c2cccc(Cl)c2)CC1", "Potency": "inactive"}, {"smiles": "CNCC(O)c1ccc(O)c(O)c1", "note": "(configuration not stated)", "Potency": "inactive"}, {"smiles": "[O-][N+]12CCCCC1CCCC2CO", "note": "(configuration not stated)", "Potency": "inactive"}, {"smiles": "CC(=O)Nc1ccc(OCC(O)CN2CCN(c3ccccc3Cl)CC2)cc1", "note": "(configuration not stated)", "Potency": "inactive"}, {"smiles": "NS(=O)(=O)c1ccc(CCNS(=O)(=O)c2cccc3cccnc23)cc1", "Potency": "inactive"}, {"smiles": "O=C(CCN1CCN(c2ccccc2)CC1)NNC(=S)Nc1ccccc1", "Potency": "inactive"}, {"smiles": "O=C1CC[C@H](O)CCN1[C@H](CSc1ccc(Br)cc1)Cc1ccccc1", "Potency": "inactive"}, {"smiles": "Cc1cc(C(=O)NNC(=O)c2ccccc2O)c(C)o1", "Potency": "inactive"}, {"smiles": "CCCN1CC=C2C(C#N)=C(N)C(C#N)(C#N)C(c3cc(OC)ccc3OC)C2C1", "note": "(configuration not stated)", "Potency": "inactive"}, {"smiles": "CCCCC(=O)NNC(=S)NC(=O)C(c1ccccc1)c1ccccc1", "Potency": "inactive"}, {"smiles": "COc1ccc(CC(NC(C)=O)C(=O)N2CCN(C(=O)Nc3cccc(Cl)c3)CC2)cc1OC", "note": "(configuration not stated)", "Potency": "inactive"}, {"smiles": "CN(CCO)S(=O)(=O)c1ccc2c(c1)C(=O)c1cc(S(=O)(=O)N(C)CCO)ccc1-2", "Potency": "inactive"}, {"smiles": "CC(=C1C(=O)c2ccccc2C1=O)N1CCN(c2ccccn2)CC1", "Potency": "inactive"}, {"smiles": "NS(=O)(=O)c1ccc(CCNC(=O)NC2CCCCC2)cc1", "Potency": "inactive"}, {"smiles": "CS(=O)(=O)N1CCC(C(=O)N2CCN(c3ccccc3)CC2)CC1", "Potency": "inactive"}, {"smiles": "Cc1cnc(C(=O)N2CCCC(N3CCN(c4ccccc4F)CC3)C2)cn1", "note": "(configuration not stated)", "Potency": "inactive"}, {"smiles": "CNC(=O)NC(=O)C(C)N1CCN(C/C=C/c2ccccc2)CC1", "note": "(configuration not stated)", "Potency": "inactive"}, {"smiles": "O=C1c2ccccc2S(=O)(=O)N1CC(O)Cn1c2ccccc2c2ccccc21", "note": "(configuration not stated)", "Potency": "inactive"}, {"smiles": "OCC[C@H]1C[C@H](O)[C@@H](O)[C@]2(Cc3ccccc3CO2)O1", "Potency": "inactive"}, {"smiles": "COc1ccc(NC(C)=O)cc1NC(=O)CN1CCN(c2ccccn2)CC1", "Potency": "inactive"}, {"smiles": "Cc1n[nH]c(C)c1S(=O)(=O)N1CCCC(C(=O)NCC2COc3ccccc3O2)C1", "note": "(configuration not stated)", "Potency": "inactive"}, {"smiles": "COc1cc(OC)c2ccc(=O)oc2c1C(CCN1CCN(c2ccccc2)CC1)c1ccc2c(c1)OCO2", "note": "(configuration not stated)", "Potency": "inactive"}, {"smiles": "Cc1ccc(S(=O)(=O)N2CC(O)C[C@H]2C(=O)OCC(=O)Nc2ccc(N3CCOCC3)cc2)cc1C", "note": "(some centres not stated)", "Potency": "inactive"}, {"smiles": "O=C(NCCCN1CCN(c2ccccc2F)CC1)C1CCC(=O)N1C1CCCCC1", "note": "(configuration not stated)", "Potency": "inactive"}, {"smiles": "O=c1cc(CCl)nc2scc(-c3ccccc3)n12", "Potency": "inactive"}, {"smiles": "COc1ccc(S(=O)(=O)N2CCSCC2)cc1", "Potency": "inactive"}, {"smiles": "O=C(CN1CCN(c2ncccn2)CC1)Nc1ccccc1C(F)(F)F", "Potency": "inactive"}, {"smiles": "CN1CCC(CN)(N2CCN(c3ccccc3)CC2)CC1", "Potency": "inactive"}, {"smiles": "O=C(c1ccccc1)c1ccc(OCC(O)CN2CCCC2)cc1", "note": "(configuration not stated)", "Potency": "inactive"}, {"smiles": "Nc1nonc1-n1nnc(C(=O)N/N=C/c2ccc(Cl)cc2)c1-c1ccc2c(c1)OCO2", "Potency": "inactive"}, {"smiles": "O=C(CN1CCN(c2ccccn2)CC1)NC1CCCCC1", "Potency": "inactive"}, {"smiles": "CS/C(=C\\C(=O)c1ccco1)Nc1ccccc1Cl", "Potency": "inactive"}, {"smiles": "O=C(Nc1cccnc1Cl)c1cc(-c2cccc(Cl)c2)on1", "Potency": "inactive"}, {"smiles": "Cn1c(C(=O)NCCCN2CCN(c3cccc(Cl)c3)CC2)cc2c(=O)n(C)c3ccccc3c21", "Potency": "inactive"}, {"smiles": "O=C(OCc1nc2ccccc2[nH]1)C1CCCCC1", "Potency": "inactive"}, {"smiles": "O=C1c2cccc3cccc(c23)N1CN1CCN(c2ccccn2)CC1", "Potency": "inactive"}, {"smiles": "CC[C@H](C)C(=O)N[C@H]1CCCN1C(=O)/C=C/c1ccccc1", "Potency": "inactive"}, {"smiles": "Cc1ccccc1N1CCN(CCCOc2ccc3c(C)cc(=O)oc3c2)CC1", "Potency": "inactive"}, {"smiles": "Cc1c(CC(=O)N2CCN(C(=O)C3COc4ccccc4O3)CC2)c(=O)oc2c(O)c(O)ccc12", "note": "(configuration not stated)", "Potency": "28.2 µM (active)"}, {"smiles": "CCN(CCCNC(=O)c1ccc2c(c1)NC(=O)CN2C)c1cccc(C)c1", "Potency": "inactive"}, {"smiles": "COc1ccc([C@H]2CC(=O)C=C(c3ccc(CO)cc3)C2)cc1", "Potency": "inactive"}, {"smiles": "COc1cc(OC)c(-n2cc(-c3ccc(Cl)cc3)[nH]c2=O)cc1Cl", "Potency": "inactive"}, {"smiles": "O=C(COc1coc(CN2CCN(c3ccccc3)CC2)cc1=O)Nc1ccccc1F", "Potency": "inactive"}, {"smiles": "CC(C)(C)C(=O)OCc1nc(-c2ccc(O)c(O)c2)cs1", "Potency": "11.2 µM (active)"}, {"smiles": "O=C(NC(=O)c1ccccc1)Nc1ccccc1O", "Potency": "inactive"}, {"smiles": "CN(C)CCOC(=O)C(c1ccccc1)C1(O)CCCC1", "note": "(configuration not stated)", "Potency": "inactive"}, {"smiles": "Cc1ccccc1Nc1nc(N)nc(CN2CCN(c3ccccn3)CC2)n1", "Potency": "inactive"}, {"smiles": "CC(=O)C[C@@H](O)CC(=O)[C@H]1OC(=O)CCCCCCc2ccccc21", "Potency": "inactive"}, {"smiles": "COc1ccc(N2CCN(Cc3cc(=O)oc4ccc5ccccc5c34)CC2)cc1", "Potency": "inactive"}, {"smiles": "Cc1c(CN2CC[C@@H](N3CCN(c4ccccn4)CC3)[C@H](O)C2)[nH]c2ccc(F)cc12", "Potency": "28.2 µM (active)"}, {"smiles": "O=C(CC1NCCc2ccccc21)Nc1cccc(Cl)c1", "note": "(configuration not stated)", "Potency": "inactive"}, {"smiles": "O=S(=O)(c1ccc(F)cc1)N1CC=C(c2ccccc2)CC1", "Potency": "inactive"}, {"smiles": "Cc1cccc(C)c1NC(=O)CNC(=O)c1ccc2c(c1)OCCO2", "Potency": "inactive"}, {"smiles": "CCC(=O)c1ccc(OCC(=O)Nc2ccc(N3CCCCC3)cc2)cc1", "Potency": "inactive"}, {"smiles": "CC(C)(C)n1ncc2c(=O)n(Cc3c(Cl)cccc3Br)cnc21", "Potency": "inactive"}, {"smiles": "C/C(=N\\NC(=S)NC1CCCCC1)c1ccc(C)o1", "Potency": "inactive"}, {"smiles": "COc1ccc([C@H]2CC(=O)C=C(c3ccc(OC(F)(F)F)cc3)C2)cc1OC", "Potency": "inactive"}, {"smiles": "CC(=O)OC(C)C[N+](C)(C)C", "note": "(configuration not stated)", "Potency": "inactive"}, {"smiles": "O=C(Nc1ccc(F)cc1F)N1CCCN(CCOc2ccccc2)CC1", "Potency": "inactive"}, {"smiles": "CCn1c(=O)n(CC)c2cc(N3CCCC3)c(NC(=O)c3ccccc3Br)cc21", "Potency": "inactive"}, {"smiles": "CC(OC(=O)/C=C/c1ccccc1)C(=O)NC1CCCCC1C", "note": "(configuration not stated)", "Potency": "inactive"}, {"smiles": "CC(C)CCN1CCN(Cc2cn[nH]c2C2CCCCC2)CC1CCO", "note": "(configuration not stated)", "Potency": "inactive"}, {"smiles": "CC(CCc1ccc(O)cc1)NCc1ccc(Cl)cc1Cl", "note": "(configuration not stated)", "Potency": "1.78 µM (active)"}, {"smiles": "CCC(CC)NC(=O)/C=C/c1cccc([N+](=O)[O-])c1", "Potency": "inactive"}]}]}
